A short description of experiment [1]: small molecules captured by biotinylated probe aFSTL3 – biochemical, small-molecule microarray, fluorescence 635/667, stem cell growth factor project, primary screen (AID 1064).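 Also: measures binding of the biotinylated anti-FSTL3 antibody to printed compounds.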 As to conditions: higher = more signal.
Experiment [2] is described as follows: binders from COS7 lysate, DM2A8 probe, primary screen, torsin A project, cell lysate, small-molecule microarray, fluorescence 635/667 (AID 1065). The conditions noted are these: higher = more signal, COS7 lysate expressing mutant human TOR1A.
Experiment [3] in a line: small molecules captured by biotinylated probe aFGF2 – biochemical, small-molecule microarray, fluorescence 635/667, stem cell growth factor project, primary screen (AID 1067).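 Also: measures binding of biotinylated aFGF2 protein to printed compounds on slides; z-score merges feature fluorescence and signal-to-noise across triplicate slides.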 The conditions noted are these: higher = more signal.
Experiment [4] is described as follows: small molecules captured by biotinylated probe aFGF10 – biochemical, small-molecule microarray, fluorescence 635/667, stem cell growth factor project, primary screen (AID 1071).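 Also: score merges 667 nm spot intensity and signal to noise from triplicate slides.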 As to conditions: higher = more signal.
Experiment [5] has as its target Neurogenic locus notch homolog protein 2 (Homo sapiens) (UniProt Q04721). Kind of experiment: small molecules binding Notch2 protein – biochemical, small-molecule microarray, 635 nm fluorescence, stem cell growth factors, primary screen (AID 1073). As to conditions: higher = more signal.
Experiment [6] concerns the target Pro-neuregulin-1, membrane-bound isoform (Homo sapiens) (UniProt Q02297). Kind of experiment: small molecules binding neuregulin-1 protein – biochemical, small-molecule microarray, fluorescence 635/667, psychiatric disease protein project, primary screen (AID 1075).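 Also: score combines 667 nm spot fluorescence with signal to noise.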 As to conditions: NRG1 binding, 635 nm fluorescence, higher = more signal.
Experiment [7] concerns Neuregulin-1 EGF-like domain. Kind of experiment: small molecules binding NRG1 EGF domain – biochemical, small-molecule microarray, 635 nm fluorescence, primary screen (AID 1081).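 Also: binding of the protein to compounds printed on small-molecule microarray slides.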 The conditions noted are these: higher = more signal.
A short description of experiment [8]: FRG1 expression reporter modulators in myotubes – cell-based, C2C12 myotubes, firefly/Renilla luciferase, luminescence, FRG1 inhibition for FSHD, primary screen (AID 1084). As to conditions: FRG1 promoter luciferase, higher = more signal, called active from +8 up or from −8 down.
Experiment [9] is described as follows: small molecules captured by biotinylated probe aFST – biochemical, small-molecule microarray, fluorescence 635/667, stem cell growth factor project, primary screen (AID 1086).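 Also: score merges 667 nm fluorescence with signal-to-noise of each printed compound spot.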 As to conditions: higher = more signal.
The nature of experiment [10]: binders of probe aHhip on microarray, primary screen, stem cell growth factor project, biochemical, small-molecule microarray, fluorescence 635/667 (AID 1087).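 Also: score merges spot fluorescence at 667nm with spot signal to noise ratio.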 As to conditions: higher = more signal.
Experiment [11] has as its system PRMT1 (protein arginine N-methyltransferase 1). Kind of experiment: small molecules binding arginine methyltransferase PRMT1 – biochemical, small-molecule microarray, 635 nm fluorescence, primary screen (AID 1088).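 Also: binding of Prmt1 protein to compounds spotted on small-molecule microarray slides.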 The conditions noted are these: higher = more signal.
Experiment [12] can be described thus: growth effects on S. cerevisiae YJM789 – YJM789 clinical isolate, OD600, 24 h, basal, primary screen (AID 1089).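 Also: growth of clinical yeast isolate S. cerevisiae YJM 789 seeded 1000 cells per well; test concentration not given here.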 As to conditions: higher = more signal, called active from +8 up or from −8 down.
Experiment [13] is described as follows: S. pombe growth modifiers, basal conditions – strain 972, OD600, 24 h, no modulator, primary screen (AID 1090).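 Also: basal condition with compound alone and no growth modifier present; test concentration not given here.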 The conditions noted are these: S. pombe 972 growth, higher = more signal, called active from +8 up or from −8 down.
A short description of experiment [14]: budding yeast growth modifiers under rapamycin – strain BY4716, OD600, 96 h, primary screen (AID 1091). Also: test concentration not given here. As to conditions: S. cerevisiae BY4716 + rapamycin, higher = more signal, called active from +8 up or from −8 down.
The target of experiment [15] is Torsin-1A-interacting protein 2 (Homo sapiens) (UniProt Q8NFQ8). Kind of experiment: small molecules binding lysate-expressed LULL1 – cell lysate, human LULL1 lysate, 635/667 nm fluorescence, primary screen (AID 1092).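 Also: score merges per-feature 667 nm fluorescence with signal-to-noise.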 The conditions noted are these: small-molecule microarray, hLULL1 lysate binding, 635 nm fluorescence; higher = more signal.
Sequence of Torsin-1A-interacting protein 2 (Homo sapiens) (Q8NFQ8 whole entry, looked up): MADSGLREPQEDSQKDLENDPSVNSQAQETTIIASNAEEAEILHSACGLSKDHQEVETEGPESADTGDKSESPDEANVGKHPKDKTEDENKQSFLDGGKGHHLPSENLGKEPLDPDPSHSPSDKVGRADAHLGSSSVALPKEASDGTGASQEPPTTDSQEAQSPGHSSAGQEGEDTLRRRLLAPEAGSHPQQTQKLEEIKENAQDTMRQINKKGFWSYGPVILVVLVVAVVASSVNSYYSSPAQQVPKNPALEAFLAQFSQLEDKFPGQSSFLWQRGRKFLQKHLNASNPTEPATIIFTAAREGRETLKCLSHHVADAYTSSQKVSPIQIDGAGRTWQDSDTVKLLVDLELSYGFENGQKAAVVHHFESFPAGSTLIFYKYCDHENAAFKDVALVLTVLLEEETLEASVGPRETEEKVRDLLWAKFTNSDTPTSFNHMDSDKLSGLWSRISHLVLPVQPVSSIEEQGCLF
A short description of experiment [16]: optical density change of DRC41 E. coli – strain DRC41, OD650, 24 h, E. coli filamentation project, primary screen (AID 1093).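 Also: MC1000 strain lacking acrAB efflux and sulA so SOS filamentation is blocked; test concentration not given here.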 As to conditions: E. coli DRC41 growth, higher = more signal, called active from +8 up or from −8 down.
Experiment [17] is described as follows: probe aLefty2 binding to arrayed compounds – biochemical, biotinylated probe, 635/667 nm fluorescence, primary screen (AID 1094).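 Also: score merges spot fluorescence near 667 nm with spot signal-to-noise ratio.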 The conditions noted are these: small-molecule microarray, higher = more signal.
The subject of experiment [18] is Noggin (protein binding on small-molecule microarray). Kind of experiment: small molecules binding Noggin protein – biochemical, 635/667 nm fluorescence, primary screen (AID 1095).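 Also: score merges 667 nm feature fluorescence with signal to noise over triplicate slides.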 The conditions noted are these: 635 nm fluorescence, higher = more signal.
Experiment [19] concerns the target Neurogenic locus notch homolog protein 3 (Homo sapiens) (UniProt Q9UM47). Kind of experiment: small molecules binding NOTCH3 protein – biochemical, 635/667 nm fluorescence, primary screen (AID 1096). The conditions noted are these: small-molecule microarray, 635 nm fluorescence, higher = more signal.
The nature of experiment [20]: probe aEGFR binding to arrayed compounds – biochemical, biotinylated probe, 635/667 nm fluorescence, primary screen (AID 1097).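 Also: probe is a biotinylated anti-EGFR antibody binding compounds printed on slides; score combines fluorescence near 667 nm and signal to noise of each spot.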 The conditions noted are these: small-molecule microarray, higher = more signal.

Composite z-score and z-score data for five molecules are collected here from PubChem BioAssay.

Activity calls are given as the source filed them.

Sequence of Neurogenic locus notch homolog protein 2 (Homo sapiens) (Q04721 whole entry, looked up, canonical isoform): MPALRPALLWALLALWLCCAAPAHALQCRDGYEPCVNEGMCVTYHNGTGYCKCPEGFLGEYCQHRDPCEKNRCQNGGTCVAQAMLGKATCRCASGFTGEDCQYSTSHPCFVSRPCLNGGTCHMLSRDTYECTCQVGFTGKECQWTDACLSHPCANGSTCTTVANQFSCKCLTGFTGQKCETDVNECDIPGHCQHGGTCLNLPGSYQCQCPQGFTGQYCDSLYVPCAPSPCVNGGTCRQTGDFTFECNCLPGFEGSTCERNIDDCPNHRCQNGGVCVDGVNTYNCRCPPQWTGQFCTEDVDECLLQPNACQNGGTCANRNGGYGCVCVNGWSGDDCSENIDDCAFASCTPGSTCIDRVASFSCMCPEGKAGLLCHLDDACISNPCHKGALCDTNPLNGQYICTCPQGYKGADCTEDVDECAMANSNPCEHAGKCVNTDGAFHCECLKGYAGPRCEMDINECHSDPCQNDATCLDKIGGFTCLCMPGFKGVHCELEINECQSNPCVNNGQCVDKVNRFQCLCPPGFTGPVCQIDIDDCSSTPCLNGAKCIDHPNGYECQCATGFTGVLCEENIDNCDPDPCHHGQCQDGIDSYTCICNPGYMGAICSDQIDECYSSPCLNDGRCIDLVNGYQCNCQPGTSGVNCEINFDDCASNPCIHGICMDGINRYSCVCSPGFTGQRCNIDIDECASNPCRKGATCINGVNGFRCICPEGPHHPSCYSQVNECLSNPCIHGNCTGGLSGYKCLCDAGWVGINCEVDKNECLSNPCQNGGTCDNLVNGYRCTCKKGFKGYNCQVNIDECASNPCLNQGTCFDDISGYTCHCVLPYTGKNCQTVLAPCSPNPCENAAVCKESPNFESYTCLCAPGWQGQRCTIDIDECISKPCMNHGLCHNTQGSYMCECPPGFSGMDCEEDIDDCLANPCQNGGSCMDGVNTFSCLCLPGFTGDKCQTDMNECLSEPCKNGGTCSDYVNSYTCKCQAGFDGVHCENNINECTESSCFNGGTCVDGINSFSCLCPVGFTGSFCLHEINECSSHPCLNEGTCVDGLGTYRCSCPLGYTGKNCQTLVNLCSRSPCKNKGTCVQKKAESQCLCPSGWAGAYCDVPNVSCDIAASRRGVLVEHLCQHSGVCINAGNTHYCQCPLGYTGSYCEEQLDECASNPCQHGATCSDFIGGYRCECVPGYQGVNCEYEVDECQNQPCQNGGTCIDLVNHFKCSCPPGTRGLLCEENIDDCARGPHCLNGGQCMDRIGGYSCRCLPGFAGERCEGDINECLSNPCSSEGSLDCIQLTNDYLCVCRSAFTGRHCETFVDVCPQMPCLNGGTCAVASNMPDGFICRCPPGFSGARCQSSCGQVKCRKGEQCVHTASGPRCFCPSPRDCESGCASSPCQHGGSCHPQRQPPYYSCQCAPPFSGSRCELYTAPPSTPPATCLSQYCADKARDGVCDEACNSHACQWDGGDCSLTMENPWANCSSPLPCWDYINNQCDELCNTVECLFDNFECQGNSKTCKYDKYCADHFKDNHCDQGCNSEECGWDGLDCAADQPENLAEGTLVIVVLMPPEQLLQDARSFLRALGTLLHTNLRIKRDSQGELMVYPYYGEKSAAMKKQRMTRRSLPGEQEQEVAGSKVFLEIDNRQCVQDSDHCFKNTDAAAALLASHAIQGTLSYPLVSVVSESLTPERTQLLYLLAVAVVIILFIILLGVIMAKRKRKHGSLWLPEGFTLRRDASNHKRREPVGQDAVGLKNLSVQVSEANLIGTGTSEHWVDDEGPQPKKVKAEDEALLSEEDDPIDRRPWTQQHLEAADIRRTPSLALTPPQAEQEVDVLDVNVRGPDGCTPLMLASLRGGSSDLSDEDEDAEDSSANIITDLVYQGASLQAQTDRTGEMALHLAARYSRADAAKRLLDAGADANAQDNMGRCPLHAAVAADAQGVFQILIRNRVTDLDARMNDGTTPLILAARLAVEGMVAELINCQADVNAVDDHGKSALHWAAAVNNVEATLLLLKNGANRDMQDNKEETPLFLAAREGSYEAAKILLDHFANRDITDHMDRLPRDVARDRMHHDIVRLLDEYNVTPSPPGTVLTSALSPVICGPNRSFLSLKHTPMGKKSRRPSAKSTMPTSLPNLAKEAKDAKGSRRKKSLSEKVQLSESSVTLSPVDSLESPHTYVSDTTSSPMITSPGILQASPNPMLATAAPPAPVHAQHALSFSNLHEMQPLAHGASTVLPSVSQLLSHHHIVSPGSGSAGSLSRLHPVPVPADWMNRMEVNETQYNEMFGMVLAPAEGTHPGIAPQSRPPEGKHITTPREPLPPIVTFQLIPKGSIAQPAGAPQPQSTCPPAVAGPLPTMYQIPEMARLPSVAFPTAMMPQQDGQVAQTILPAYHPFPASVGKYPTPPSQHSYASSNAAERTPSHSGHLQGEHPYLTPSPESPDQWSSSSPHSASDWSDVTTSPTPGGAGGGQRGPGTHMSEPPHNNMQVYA
Sequence of Pro-neuregulin-1, membrane-bound isoform (Homo sapiens) (Q02297 whole entry, looked up, the tested form may be a part, canonical isoform): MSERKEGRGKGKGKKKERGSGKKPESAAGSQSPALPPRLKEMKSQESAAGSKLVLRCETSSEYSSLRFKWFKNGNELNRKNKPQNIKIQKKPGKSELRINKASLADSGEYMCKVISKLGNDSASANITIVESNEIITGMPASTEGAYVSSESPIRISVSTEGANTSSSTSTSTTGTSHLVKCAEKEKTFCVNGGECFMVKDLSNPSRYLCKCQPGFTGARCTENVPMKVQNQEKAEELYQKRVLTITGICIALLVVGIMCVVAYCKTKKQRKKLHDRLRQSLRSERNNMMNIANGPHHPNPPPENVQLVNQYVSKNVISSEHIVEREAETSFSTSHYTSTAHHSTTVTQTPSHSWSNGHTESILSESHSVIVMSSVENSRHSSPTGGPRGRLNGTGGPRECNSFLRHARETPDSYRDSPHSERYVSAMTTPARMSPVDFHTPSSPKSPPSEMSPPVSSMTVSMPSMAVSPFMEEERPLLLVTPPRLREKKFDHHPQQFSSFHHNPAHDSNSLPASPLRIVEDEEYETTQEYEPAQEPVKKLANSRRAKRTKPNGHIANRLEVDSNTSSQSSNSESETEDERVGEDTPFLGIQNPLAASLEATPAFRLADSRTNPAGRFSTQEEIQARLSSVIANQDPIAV

Consider `COc1ccc(C#Cc2ccc3c(c2)[C@]2(C(=O)N3)[C@H](c3ccc(OCCO)cc3)N3[C@H](c4ccccc4)[C@H](c4ccccc4)OC(=O)[C@H]3[C@@H]2C(=O)N2CCc3cc(OC)c(OC)cc3C2)cc1`, for which the composite z-score was -0.253 in experiment [1]; 0.447 in experiment [2]; -0.0746 in experiment [3]; 0.862 in experiment [4]; 1.2 in experiment [5]; 1.78 in experiment [6]. Further, the composite z-score is 1.16 in [7]; 0.0959 in experiment [9]; -0.623 in [10]; 1.55 in [11]; 2.81 in [15]; -0.209 in [17]. Further, the values for the composite z-score in experiment [18], in experiment [19] and in experiment [20] were 0.784, 1.12 and 0.481, respectively. For the same molecule, the z-score in [8] is 1.14 (inactive); in [12] it was 2.27 (inactive); in [13], 1.94 (inactive); in experiment [14] it was 4.57 (inactive); in experiment [16] it was 0.0933 (inactive).
With `CCCNC(=O)[C@@]1(C)c2ccccc2C(=O)N(Cc2ccccc2)[C@H]1c1ccc(CO)cc1`, the composite z-score in experiment [1] was 1.93; in experiment [2], -0.685; in experiment [3] it was 0.12; in experiment [4], 1.32; in [5], -1.28; in experiment [6], 1.97. Besides, the composite z-score stood at 0.974 in [7]; 0.476 in [9]; 0.106 in [10]; 1.54 in experiment [11]; 2.76 in experiment [15]; 0.0844 in experiment [17]. The composite z-score in experiment [18] is -1.1; in experiment [19] it was -0.127; in [20], -0.094. Moreover, the z-score is -1.98 (inactive) in experiment [8]; -0.864 (inactive) in experiment [12]; -1.08 (inactive) in [13]; -0.871 (inactive) in experiment [14]; 1.32 (inactive) in [16].
As to `C=CCNC(=O)[C@H]1[C@@H]2C(=O)O[C@@H](c3ccccc3)[C@@H](c3ccccc3)N2[C@@H](c2ccc(OCCO)cc2)[C@]12C(=O)N(C(=O)OCCOC)c1ccc(C#Cc3ccc(OC)cc3)cc12`, the composite z-score was 0.0886 in [1]; 0.91 in experiment [2]; -0.0252 in [3]; 0.713 in experiment [4]; 0.897 in experiment [5]; 0.671 in experiment [6]. The composite z-score in experiment [7] was 1.12; in [9], 0.111; in experiment [10], -0.335; in experiment [11], 1.41; in [15], 2.47; in experiment [17], -0.0154. The composite z-score is 1.04 in [18], 1.09 in experiment [19] and -0.0164 in experiment [20]. In addition, the z-score in experiment [8] is 0.0138 (inactive); in experiment [12], 1.2 (inactive); in experiment [13], 0.927 (inactive); in [14], 6.91 (inactive); in [16], 2.63 (inactive).
On to `C=C(COC)C(=O)CC[C@H](OC(C)=O)c1ccc(OCCO)cc1`, for which the composite z-score in [1] is -0.198; in experiment [2] it was -0.722; in experiment [3] it was -0.0533; in experiment [4] it was 1.21; in [5], -0.189; in experiment [6], -0.0732. Further, the composite z-score in experiment [7] was 1.1; in experiment [9] it was 0.375; in experiment [10], -0.191; in experiment [11], 1.44; in experiment [15], -0.451; in [17] it was -0.211. The composite z-score is 1.93 in [18], 0.711 in experiment [19] and -0.0387 in experiment [20]. Moreover, the z-score in experiment [8] was 1.08 (inactive); in [12], 0.389 (inactive); in experiment [13] it was -2.5 (inactive); in experiment [14] it was -1.06 (inactive); in experiment [16], 1.39 (inactive).
Turning to `CCCCC(=C=CC[C@H](O)c1ccc(OCCO)cc1)C[C@H](O)COCc1ccccc1`, the composite z-score is -0.117 in [1]; -0.366 in experiment [2]; -0.0409 in experiment [3]; 0.692 in experiment [4]; -0.238 in [5]; 1.06 in experiment [6]. For the same molecule, the composite z-score in experiment [7] is 0.879; in experiment [9], -0.0834; in experiment [10], 0.152; in experiment [11], 0.857; in [15] it was 1.36; in [17] it was -0.116. For the same molecule, the composite z-score in [18] is 0.395; in [19] it was -0.36; in experiment [20] it was 0.0028. For the same molecule, the z-score was -0.947 (inactive) in experiment [8]; 0.85 (inactive) in experiment [12]; -1.43 (inactive) in [13]; -0.374 (inactive) in [14]; 0.125 (inactive) in [16].
